In ChEMBL document CHEMBL3988442, “University of Dundee, Small-Polar-MMV Screening Library” (2021):
Hit rate of the full screen: of about 85,000 compounds, about 440 (0.52%) showed an effect of 50% or more. Only a selection was taken, and strong results are over-represented in it overall.

Test: In vitro enzyme assay to detect hydrolysis of chlorophenol red-beta-D-[…] directly proportional to the number of Toxoplasma stably expressing beta-galactosidase
Type: functional, organism-based, Toxoplasma gondii
Set-up: scale not given: in the data most compounds retested in dose-response had high values

Structure (SMILES)	Percent Effect (50 µM)	Percent Effect (10 µM)
COc1c(CNCCS(C)(=O)=O)c(C)nn1C	3.832%	–
COCCCNc1ccc(Br)cn1	6.813%	–
COc1c(CNC2(c3ccc(Cl)cc3)CCC2)c(C)nn1C	–	7.233%
CC(C#N)CSc1ccccc1NCC(=O)NC1CCCCC1 (stereo not drawn)	–	-5.31%
Cc1cc(C(=O)O)cc(S(=O)(=O)Nc2ccc3c(c2)OCCO3)c1C	–	-2.504%
CCN(CCCN1CCCC1)C(=O)c1cc[nH]n1	-7.801%	–
CC1(CCNC(=O)c2ccon2)OCCO1	9.96%	–
Cc1nnc2n1N=C(c1ccccc1)CS2	84.29%	–
CCCNC(=O)c1ccc(CN2CCCC2)cc1	0.8478%	–
COc1c(N)c(C)nn1C	95.49%	–
CCC(CNC(=O)Nc1cc(C)nn1C)N1CCCC1 (stereo not drawn)	-4.617%	–
COc1ccc(CN)c(F)c1	0.131%	–
COc1ccc(C)cc1NC(=O)Cn1ccnc1	17.12%	–
CC(N)C(=O)N(C)C1CCOCC1 (stereo not drawn)	-25.47%	–
Cc1cc(C)cc(-n2ncc3c2CCCC3N)c1 (stereo not drawn)	–	16.38%
Cc1n[nH]c(C)c1S(=O)(=O)N1CCC(N)CC1	2.469%	–
Cc1nn(C)c(C)c1CNC(=O)c1cc(NC(=O)C2CC2)n(C)n1	–	56.77%
Cc1cc(C(=O)Nc2cnn(C)c2)on1	0.4555%	–
O=C(c1cnsn1)N1CC=C(c2ccccc2)CC1	3.694%	–
Cc1cccc(CN(CCO)Cc2nccn2C)n1	18.88%	–
C1CCC(COCCc2noc(C3CNC3)n2)C1	57.88%	–
Nc1ccnn1Cc1ccccn1	-24.54%	–
Cc1ccc2c(c1)C(=O)NCC2	-9.759%	–
CC(=O)Nc1ccc(-n2cncn2)nc1	-6.105%	–
COCC1CCCCN1Cc1nc(-c2ccoc2)oc1C (stereo not drawn)	–	1.217%
CN(C)S(=O)(=O)NC(c1ccccc1)c1ccccc1	10.19%	–

Structure (SMILES)	Percent Effect (50 µM)	Percent Effect (10 µM)
Cc1n[nH]c(SCC(=O)NC2CCCCC2)n1	32.19%	–
Cc1nn(C)c2c(=O)n(C)c(NCC3CCCO3)nc12 (stereo not drawn)	–	10.39%
O=C(NC(C1CCNCC1)[C@H]1C[C@H](O)C1)C1CC=CC1 (stereo partly drawn)	-3.099%	–
CCc1nc(NCc2ccccn2)c2c(n1)c(C)nn2C	–	20.03%
CC1(c2ccccc2)CCCN(Cc2cncn2C2CC2)C1 (stereo not drawn)	–	20.67%
CS(=O)(=O)c1ccc(-c2cc(O)cc(CCC3CCCCN3)c2)cc1 (stereo not drawn)	–	50.66%
Cc1nnc(NC(=O)N(CCO)C2CC2)s1	-4.304%	–
Cc1ccc(CN2CCOC(CCO)C2)c(F)c1 (stereo not drawn)	1.605%	–
Cc1nc2c(c(NCc3ccc(N)nc3)n1)CCCC2	50.4%	–
CCN(Cc1cccc(F)c1)C1CCS(=O)(=O)C1 (stereo not drawn)	-4.951%	–
CCOC(=O)N1CCN(C(=O)c2onc(C)c2Cl)CC1	1.461%	–
Cc1nc(C2(NCc3c(C)nn(C)c3N3CCOCC3)CCC2)no1	–	56.3%
C[C@@H]1CN(C(=O)c2ccccc2C#N)C[C@]1(C)O	10.95%	–
O=C(Nc1ccc(Br)cn1)C1CCCNC1 (stereo not drawn)	56.99%	–
CN(CCC1CCCO1)Cc1ccc(N(C)C)nc1 (stereo not drawn)	6.718%	–
CC(C)c1cc(=O)[nH]c(C(C)(C)N)n1.Cl	–	21.75%
CNc1cc(-c2cccc(OC)c2OC)nc(N)n1	50.78%	–
CN1CCCN(CC(=O)NCCCc2ncc[nH]2)CC1	-15.47%	–
COc1cccc(-c2cccc(N3CCC(N[C@@H]4CCOC4)CC3)c2)c1	–	25.91%
CC(C)(CO)NCC(O)c1cccc(Cl)c1 (stereo not drawn)	48.83%	–
Cc1ccc(CN(CCCn2ccnc2)Cc2cnn(C)c2)s1.O=C(O)CC(O)(CC(=O)O)C(=O)O	–	-58.36%
CCCC(=O)N(C)C1CCN(C)CC1	4.372%	–
CC(Nc1ccc(C#N)cn1)c1ccc2c(c1)OCO2 (stereo not drawn)	3.939%	–
CN(C)CCC1CN(C(=O)CCc2cccs2)CCO1 (stereo not drawn)	-11.11%	–
CSc1ccc(CNc2ccn(CCC(N)=O)n2)cc1	-4.331%	–
Cn1ncnc1CCNc1cc(C2CC(N)C2)ncn1 (stereo not drawn)	22.67%	–

Structure (SMILES)	Percent Effect (50 µM)	Percent Effect (10 µM)
NCc1cccc(OCc2ccccn2)c1	-1.325%	–
NCC(CO)Cc1ccc(F)c(F)c1 (stereo not drawn)	20.05%	–
CSC(C)C(=O)Nc1ccc(Cl)c(C(=O)N(C)C)c1 (stereo not drawn)	8.458%	–
O=C(NCCCN1CCCCC1)c1ccc(-n2ccc3ccccc32)s1	–	79.49%
CC(O)c1c(F)cccc1-n1cncn1 (stereo not drawn)	-28.05%	–
CCN(CC(C)(C)O)C(=O)c1nccc2ccccc12	-2.694%	–
CCc1noc(CC)c1CNC(=O)Nc1ncnn1C	67.97%	–
Cc1noc(C)c1COC1CCNC1 (stereo not drawn)	7.368%	–
Cc1nc(-c2ccc(F)cc2)cc(C2CCNCC2)n1	–	1.268%
O=C(c1ccc(Br)cn1)N1CCC(n2ccnn2)CC1	0.6699%	–
CC(CSc1n[nH]c(-c2ccccn2)n1)CS(C)(=O)=O (stereo not drawn)	14.41%	–
CCC(CC)C(=O)N1C[C@@H](CO)[C@H](N(C)C)C1	16.3%	–
COc1ccc(CCNC(=O)NCCCC(N)=O)cc1	98.98%	–
O[C@@H]1CN(Cc2ccccc2)C[C@@H]1O	8.775%	–
O=C(NC1=NCCS1)c1cc2cc(F)ccc2s1	-6.521%	–
CC(C)CCC(=O)N1CCNCC1	-1.153%	–
CCOCC(C)OC(=O)c1ccnn1C (stereo not drawn)	57.1%	–
COc1ccc(OCCc2nnc(NC(C)=O)s2)cc1	–	-4.781%
COc1ccc(-c2cncc(N)c2)cc1CO	96.02%	–
CC(C)c1ccn(C)n1	1.261%	–
CCc1nc(CN2CCCC2C(=O)N(C)C)cs1 (stereo not drawn)	6.641%	–
O=C(Nc1ccccn1)N1CCCN(C2CC2)CC1	3.024%	–
O=C(Nc1ccc2c(c1)OCO2)N1CCOCC1	-3.838%	–
CC(C)(C)NCC(=O)Nc1ccc(Cl)cn1	-9.06%	–
COc1ccc(S(=O)(=O)N2CCN(C)CC2)c(C)c1C	5.644%	–
CC(C)CNC(=O)CSc1n[nH]c(-c2ccccn2)n1	52.47%	–
